A selection: hits, their analogues and other compounds. The true share with any hit is near 3.5%.
TbPYK inhibitor = blocks Trypanosoma brucei pyruvate kinase; hit rate 0.12% among 410,000; AID 624173; TbPYK enzyme, Kinase-Glo Plus ATP luminescence, 45 min; Q57TT1; Potency, µM (series often up to 76.8 µM), inactives show at the highest dose activity, negative = inhibition, usual class: inhibitors; also: % is scaled to controls: 0 for no effect and ±100 for the full control effect; nearly all actives have a fitted effect of over 50% in size
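Enzyme and substrate buffer are dispensed first and compound is pin-transferred. ADP at 130 uM final then starts the reaction, which runs 45 min at room temperature. Detection reagent is added for 10 min before luminescence is imaged.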
RE007 growth inh = less growth of the S. pombe RE007 Vpr strain; S. pombe RE007 Vpr strain, BacTiter-Glo ATP luminescence, 24 h; Potency, µM (titrated, usually from 92.2 µM), without a hit: at the highest dose activity change, negative = less growth, hits mostly inhibitors; hit rate 0.21% among 360,000; AID 651644; active = well fitted falling curve with a large enough effect; inconclusive = small, poorly fitted or top-dose-only effect; inactive = no such curve, though single readings can be large or run the other way; also: % is scaled to controls: 0 for no effect and ±100 for the full control effect; nearly all actives have a fitted effect of over 50% in size
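Fission yeast RE007 carrying one integrated HIV-1 vpr copy, seeded at OD 0.01 in PMG+AL medium with 23 nL pinned compound. Grown 24 h at 30 degrees; viability read by BacTiter-Glo luminescence after 5 min.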
FBPA Giardia inh = Giardia lamblia aldolase inhibition. Potency, µM (highest dose often 59.6 µM), inactives show top-dose activity, negative = inhibition, usual class: inhibitors. purified Giardia FBPA. A8B2U2. hit rate 0.71% among 290,000; also: % is scaled to controls: 0 for no effect and ±100 for the full control effect; nearly all actives have a fitted effect of over 55% in size
Target sequence (A8B2U2 whole entry, looked up): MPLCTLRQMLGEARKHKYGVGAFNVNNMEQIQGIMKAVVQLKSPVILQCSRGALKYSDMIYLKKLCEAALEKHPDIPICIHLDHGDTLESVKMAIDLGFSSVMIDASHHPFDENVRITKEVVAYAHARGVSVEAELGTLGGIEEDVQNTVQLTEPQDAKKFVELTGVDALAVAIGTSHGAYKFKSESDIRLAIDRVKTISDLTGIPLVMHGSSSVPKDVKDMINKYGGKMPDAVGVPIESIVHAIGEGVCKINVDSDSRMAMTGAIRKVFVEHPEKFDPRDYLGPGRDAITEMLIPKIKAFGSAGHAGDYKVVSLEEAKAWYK
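Giardia FBPA (40 nM reagent) was preincubated 10 min at RT with compound (up to 57.5 uM final), then substrate plus GAPDH/TPI/NAD/arsenate coupling system with diaphorase/resazurin was added; resorufin fluorescence (525/598 nm) was read after 20 min.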
NS1 inh = influenza NS1 inhibition | AID 2326 | Potency, µM (highest dose often 46.1 µM), for inactives: at the top dose activity, positive = more growth | hit rate 0.4% among 270,000; calls by dose curve; also: actives are rising curves; nearly all actives have a fitted effect of over 50% in size
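Read-out: OD600 growth recovery of NS1-expressing budding yeast. Cells grown overnight at 30C in -URA glucose medium, washed, resuspended and diluted 1:100 in 2% galactose assay medium, pH 6.0. Same strain lacking NS1 served as positive control.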
Sm TGR block = inhibitors of Schistosoma mansoni thioredoxin glutathione reductase; Q962Y6; purified TGR, DTNB reduction, TNB absorbance 405 nm; AID 485364; Potency, µM (series often up to 114 µM), for inactives: at the top dose activity change, negative = inhibition, most hits filed as inhibitors; hit rate 3% among 360,000; also: % is scaled to controls: 0 for no effect and ±100 for the full control effect; nearly all actives have a fitted effect of over 60% in size
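TGR 20 nM + NADPH 100 uM (dispensed conc.), cpd preinc 15 min RT; start with NADPH (500 uM addition) then DTNB (15 mM addition). Kinetic TNB absorbance, 405 nm filter. Four-parameter Hill fit across titration.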
LmPK inhibitor = blocks Leishmania mexicana pyruvate kinase activity | Q27686 | purified LmPK, Kinase-Glo ATP luminescence, 1 h | Potency, µM (doses to about 57.5 µM), without a hit: top-dose activity change, negative = inhibition, usual class: inhibitors | hit rate 0.37% among 290,000; also: % is scaled to controls: 0 for no effect and ±100 for the full control effect
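Purified LmPK (0.1 nM) with 0.5 mM PEP and 0.1 mM ADP in imidazole buffer pH 7.2 with MgCl2/KCl, 1 h at room temperature. ATP formed was read by luciferase luminescence and normalized to no-enzyme and uninhibited controls.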
* = called active by the depositor; ? = inconclusive; . = not tested or not shown; [ ] = another dose, or the depositor's remark. Unless noted, calls follow the shape of the dose curve; as a rule, active = well fitted curve in the direction sought with a large enough effect; inconclusive = small, poorly fitted or top-dose-only effect, or another doubt; inactive = no such curve, though single readings can be large; an effect the other way counts as inactive or inconclusive. Potency is read from the fitted curve at half-maximal effect.

SMILES | TbPYK inhibitor | RE007 growth inh | FBPA Giardia inh | NS1 inh | Sm TGR block | LmPK inhibitor
Cc1ccc(-c2cc(NC(=O)COc3c(C)cc(C)cc3C)on2)cc1 | -8% | . | . | . | -4% | .
O=C(CN(Cc1ccccc1)C(=O)CCl)c1cccc(Br)c1 | -2% | 17% | . | . | 8.9µM* | .
CCCCCCCC(=O)N/N=C/c1ccc([N+](=O)[O-])o1 | -1% | -9% | -12% | -30% | ? | 0%
O=C(NCc1ccccc1)C1(CC2CC(c3ccccc3)=NO2)CCNCC1 (stereo not drawn) | -9% | 8% | . | . | 50µM* | .
C=C(C)C(=O)/C=C/c1ccc(Br)cc1 | . | . | 0% | . | . | .
CCN1CCN(c2nc(C)nc3c2sc(=S)n3C)CC1 | ? | -5% | 18µM* | -9% | -10% | -4%
COC(=O)c1c(-c2ccco2)csc1NC(=O)C1CC=CCC1C(=O)O (stereo not drawn) | -7% | 10% | -2% | ? | 45µM* | 7%
CCSC1(SCC)N=C(N)C2(C#N)C(c3ccc(F)cc3)C12C#N (stereo not drawn) | -7% | 4.5µM* | -5% | -15% | ? | -4%
Cc1nn2c(C)c(C(=O)NCc3ccco3)cnc2c1-c1ccccc1 | 6% | . | . | . | ? | .
COc1ccc(-c2nc(CN3CCC(C(=O)NCc4ccc(C)cc4)CC3)c(C)o2)cc1OC | 1% | . | . | . | 2% | .
CC(NC(=O)Cn1ncc(Cl)c(Cl)c1=O)C12CC3CC(CC(C3)C1)C2 (stereo not drawn) | -3% | 2% | 1% | -15% | 40µM* | -2%
CCOC(=O)c1sc(N2C(=O)C(O)=C(C(=O)c3ccco3)C2c2ccc([N+](=O)[O-])cc2)nc1C (stereo not drawn) | 0% | -6% | . | . | . | .
O=C(NCCc1ccc(Cl)cc1)C(=O)NCC(c1ccco1)S(=O)(=O)c1cccs1 (stereo not drawn) | 1% | . | . | . | 40µM* | .
Cc1ccc(CNC(=O)CCS(=O)(=O)c2cc3c(cc2Cl)NC(=O)CO3)o1 | 2% | -5% | -9% | -1% | -2% | -8%
COc1ccc(-n2ccnc2CN2CCN(C3CCCC3)C(CCO)C2)cc1 (stereo not drawn) | 1% | -2% | 1% | 4% | 25µM* | 4%
O=C(CC(Nc1ccc(F)cc1)C(=O)O)c1ccccc1 (stereo not drawn) | -21% | -14% | -13% | -9% | 1.8µM* | -30%
COc1ccc(-c2cc(OC(=O)c3cccc(Cl)c3)c3c(C)oc(C)c3c(=O)c2)cc1 | 0% | . | . | . | 22µM* | .
CCCn1nc([N+](=O)[O-])c(C(C#N)c2nc3ccccc3s2)c(Cl)c1=O (stereo not drawn) | -32% | 10% | 0% | -61% | 1.3µM* | ?
CC(=O)N1N=C(c2c(-c3ccccc3)c3cc(Br)ccc3[nH]c2=O)CC1c1ccco1 (stereo not drawn) | 2% | 2% | 2% | 13% | 13µM* | -1%
c1ccc(C[n+]2c(-c3ccccc3)csc2Nc2ccccc2)cc1 | 0% | 1% | 6% | -6% | -1% | 3%
O=C(O)c1cc(NCc2ccc3c(c2)OCO3)ccc1N1CCOCC1 | . | 23%[3.69 µM] | -2% | -10% | 7% | -4%
CCSc1nnc(NC(=O)c2ccccn2)s1 | -12% | 11µM* | ? | -82% | 1% | ?
CC(/C=C/c1ccco1)=N/NC(=O)OC(C)(C)C | -14% | 11% | -15% | 6% | 40µM* | 1%
Cc1ccc(NC(=S)Nc2cccc(-c3n[nH]c(=S)o3)c2)cc1 | -9% | 11% | 6% | 9% | 13µM* | -2%
Cc1c(N)cc(N)cc1C(=O)O | -3% | 2% | 4.5µM* | -62% | -28% | -2%
CS(=O)(=O)Nc1ccc(C2=NN(S(=O)(=O)c3ccc(F)cc3)C(c3ccco3)C2)cc1 (stereo not drawn) | -5% | -1% | -13% | . | 14µM* | -1%
O=c1c(=NNc2ccccc2Cl)c(=O)c2ccccc12 | -12% | 6% | -5% | 0% | 2% | 16µM*
COc1cccc(-c2nc(CS(=O)(=O)CC(=O)NC3CCCCC3C)c(C)o2)c1 (stereo not drawn) | -1% | 1% | -5% | 18% | 40µM* | -2%

High-throughput results (PubChem)
